# Data from the supplement of paper PMC3342239.
# Structures can show the parent of a compound that is named as a salt.
# Test system: Saccharomyces cerevisiae
# Assay: fraction of cells in G1 phase (DNA content, flow cytometry); higher = more cells with unreplicated DNA (G1 delay)
# Details: temperature: 30 C; YPD; JTY2953 pdr5 snq2 (sensitized); drug added to: cultures diluted from stationary phase; 6-7 h
# Procedure, shortened: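 Yeast (S. cerevisiae) in YPD at 30°C was treated with library drugs, and cells were then fixed in ethanol, stained with SYTOX Green and counted by flow cytometry over 10,000 events. Sensitized JTY2953 diluted 1∶200 from an overnight culture got a final 20 µg/ml and was fixed 6–7 h later; other runs dosed dividing JTY2953 (fixed at 6 h) or BY4741 (fixed at 4.33 h). G1 fraction means the Dean-Jett-Fox G1 peak area relative to the G1 and G2/M areas together.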
row,SMILES,fraction of cells in G1 phase
1,COC(=O)Nc1nc2cc([S+]([O-])c3ccccc3)ccc2[nH]1 (stereo unspecified) [Oxfendazole] (63.421 µM),0.536
2,O=C(CCCN1CCN(c2ccccn2)CC1)c1ccc(F)cc1 [Azaperone] (61.0864 µM),0.582
3,O=C(C1CCCCC1)N1CC(=O)N2CCc3ccccc3C2C1 (stereo unspecified) [Praziquantel] (64.0173 µM),0.441
4,CCOC(=O)C1=C[C@@H](OC(CC)CC)[C@H](NC(C)=O)[C@@H](N)C1 [Oseltamivir] (64.0179 µM),0.472
5,CNS(=O)(=O)Cc1ccc2[nH]cc(CCN(C)C)c2c1 [Sumatriptan Succinate] (48.368 µM),0.457
6,"C/C=C/c1ccc(OC)cc1 [Anethole, trans-] (134.947 µM)",0.525
7,O=C(c1ccc(OCCN2CCCCC2)cc1)c1c(-c2ccc(O)cc2)sc2cc(O)ccc12 [Raloxifene HCl] (42.2301 µM),0.508
8,CC(C)OC(=O)C(C)(C)Oc1ccc(C(=O)c2ccc(Cl)cc2)cc1 [Fenofibrate] (55.4261 µM),0.497
9,COc1ccc(CCN(C)CCCC(C#N)(c2ccc(OC)c(OC)c2)C(C)C)cc1OC (stereo unspecified) [Verapamil] (40.7249 µM),0.507
10,OCCN(CCO)c1nc(N2CCCCC2)c2nc(N(CCO)CCO)nc(N3CCCCC3)c2n1 [Dipyridamole] (39.6324 µM),0.535
11,CN(C)CC/C=C1/c2ccccc2COc2ccc(CC(=O)O)cc21 [Olopatadine] (59.2729 µM),0.431
12,CNCCC(Oc1ccccc1OC)c1ccccc1 (stereo unspecified) [Nisoxetine HCl] (73.7022 µM),0.511
13,COc1cc2nc(N3CCN(C(=O)C4CCCO4)CC3)nc(N)c2cc1OC (stereo unspecified) [Terazosin HCl] (51.6206 µM),0.504
14,CCCNCC(O)COc1ccccc1C(=O)CCc1ccccc1 (stereo unspecified) [Propafenone] (58.5652 µM),0.489
15,COc1cc([C@@H]2c3cc4c(cc3[C@@H](O[C@@H]3O[C@@H]5CO[C@@H](C)O[C@H]5[C@H](O)[C@H]3O)[C@H]3COC(=O)[C@H]23)OCO4)cc(OC)c1O [Etoposide] (33.9806 µM),0.496
16,COc1ccc(C[C@H](N)C(=O)N[C@H]2[C@@H](O)[C@H](n3cnc4c(N(C)C)ncnc43)O[C@@H]2CO)cc1 [Puromycin 2HCl] (36.7377 µM),0.5

row,SMILES,fraction of cells in G1 phase
1,NNC(=O)c1ccncc1 [Isoniazid] (145.834 µM),0.518
2,CC(=O)SCC(Cc1ccccc1)C(=O)NCC(=O)OCc1ccccc1 (stereo unspecified) [Racecadotril] (51.8826 µM),0.509
3,CCS(=O)(=O)CCn1c([N+](=O)[O-])cnc1C [Tinidazole] (80.8818 µM),0.443
4,CCCCC[C@H](O)/C=C/[C@H]1[C@H](O)CC(=O)[C@@H]1C/C=C\CCCC(=O)O [Dinoprostone] (56.7416 µM),0.487
5,N=c1ccn2c(n1)O[C@H]1[C@H](O)[C@@H](CO)O[C@H]12 [Cyclocytidine HCl] (88.8077 µM),0.484
6,CC(C)NCC(O)c1ccc(NS(C)(=O)=O)cc1 (stereo unspecified) [Sotalol HCl] (73.4298 µM),0.535
7,CC[C@H](C)C(=O)O[C@H]1C[C@H](O)C=C2C=C[C@H](C)[C@H](CC[C@@H]3C[C@@H](O)CC(=O)O3)[C@H]21 [Pravastatin lactone] (49.1976 µM),0.451
8,COc1cc2ncnc(Nc3ccc(F)c(Cl)c3)c2cc1OCCCN1CCOCC1 [Gefitinib] (44.7514 µM),0.535
9,C[C@@H](O)[C@H]1C(=O)N2C(C(=O)O)=C(S[C@@H]3CN[C@H](C(=O)N(C)C)C3)[C@H](C)[C@H]12 [Meropenem] (52.1553 µM),0.495
10,N=C(N)NC(=N)N1CCOCC1 [Moroxydine HCl] (96.3092 µM),0.496
11,CCOC(=O)c1ncn2c1CN(C)C(=O)c1cc(F)ccc1-2 [Flumazenil] (65.9423 µM),0.507
12,CC(c1cc2ccccc2s1)N(O)C(N)=O (stereo unspecified) [Zileuton] (84.6401 µM),0.53
13,Nc1nc2ccc(OC(F)(F)F)cc2s1 [Riluzole HCl] (85.3967 µM),0.551
14,CN1CCN(CC(=O)N2c3ccccc3C(=O)Nc3cccnc32)CC1 [Pirenzepine 2HCl] (56.9133 µM),0.534
15,COCc1c(C(C)C)nc(C(C)C)c(/C=C/[C@@H](O)C[C@@H](O)CC(=O)O)c1-c1ccc(F)cc1 [Cerivastatin] (43.5196 µM),0.448
